Laboratory results published in PubChem BioAssay (NCATS).
Several values for one entry are separate records, joined by “and”; a condition that tells them apart may be missing. Equal entries are not always repeated. Values without a mark were called inactive. Inconclusive results are not listed. Entries that show only a call come without a potency. Activity calls are given as the source filed them. Unless noted, the call rests on the fitted dose curve; in most records, active means well fitted curve in the direction sought with a large enough effect; inconclusive means small, poorly fitted or top-dose-only effect, or another doubt; inactive means no such curve, though single readings can be large; an effect the other way counts as inactive or inconclusive.

What was measured:
[1] = biological target: Voltage-gated inwardly rectifying potassium channel KCNH2 (Homo sapiens) (UniProt Q12809); assay: qHTS Assay for Small Molecule Inhibitors of the Human hERG Channel Activity (AID 588834); settings: U2OS BacMam hERG, FluxOR thallium flux fluorescence; series mostly up to 46.1 µM;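 further: top concentration of the series differs between compounds; lower thallium flux fluorescence means stronger hERG block; nearly all actives have a fitted effect of over 50% in size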
Chain of Voltage-gated inwardly rectifying potassium channel KCNH2 (Homo sapiens) (Q12809 whole entry, looked up): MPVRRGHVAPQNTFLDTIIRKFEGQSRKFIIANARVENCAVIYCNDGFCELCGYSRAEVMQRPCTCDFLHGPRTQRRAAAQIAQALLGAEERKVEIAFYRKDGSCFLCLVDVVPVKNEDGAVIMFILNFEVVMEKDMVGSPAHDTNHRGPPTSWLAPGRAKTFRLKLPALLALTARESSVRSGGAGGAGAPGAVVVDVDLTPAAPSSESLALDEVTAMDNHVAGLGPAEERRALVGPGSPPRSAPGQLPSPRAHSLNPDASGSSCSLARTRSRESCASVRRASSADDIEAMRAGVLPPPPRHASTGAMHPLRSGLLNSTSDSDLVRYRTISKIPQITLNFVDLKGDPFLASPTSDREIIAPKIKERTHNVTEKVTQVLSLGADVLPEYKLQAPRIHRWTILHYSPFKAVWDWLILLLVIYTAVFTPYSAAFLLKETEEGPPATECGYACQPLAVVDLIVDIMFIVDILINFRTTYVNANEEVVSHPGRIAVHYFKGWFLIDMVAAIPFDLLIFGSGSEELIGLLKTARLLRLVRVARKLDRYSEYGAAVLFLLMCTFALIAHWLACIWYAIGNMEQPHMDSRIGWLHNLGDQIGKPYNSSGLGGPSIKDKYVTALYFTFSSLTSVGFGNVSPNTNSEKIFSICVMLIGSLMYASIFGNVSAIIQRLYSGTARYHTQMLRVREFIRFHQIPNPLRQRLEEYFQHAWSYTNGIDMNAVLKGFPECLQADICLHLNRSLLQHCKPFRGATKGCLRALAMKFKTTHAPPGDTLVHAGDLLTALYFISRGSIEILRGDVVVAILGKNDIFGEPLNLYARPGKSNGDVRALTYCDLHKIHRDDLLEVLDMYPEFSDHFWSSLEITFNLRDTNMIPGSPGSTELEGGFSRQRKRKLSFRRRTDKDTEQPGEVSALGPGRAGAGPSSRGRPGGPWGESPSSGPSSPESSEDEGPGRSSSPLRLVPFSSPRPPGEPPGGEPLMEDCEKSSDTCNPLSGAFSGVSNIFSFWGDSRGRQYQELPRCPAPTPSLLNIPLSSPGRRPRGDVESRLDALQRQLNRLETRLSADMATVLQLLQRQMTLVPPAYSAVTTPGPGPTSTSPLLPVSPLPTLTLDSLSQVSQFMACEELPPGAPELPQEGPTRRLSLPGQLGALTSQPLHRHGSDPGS
Outline: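 Blockade is seen as reduced FluxOR thallium-flux fluorescence in U2OS cells expressing hERG from a BacMam construct, in Opti-MEM with 2% FCS. Concentration-response data fitted to the Hill equation for AC50.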

[2] = biological target: Luciferin 4-monooxygenase (Photinus pyralis) (UniProt P08659); assay: Biochemical firefly luciferase enzyme assay for NPC (AID 624030);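 further: purified P. pyralis luciferase at 10 nM with luciferin and ATP substrate; nearly all actives have a fitted effect of over 70% in size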; settings: purified P. pyralis luciferase, luminescence, 5 min; series mostly up to 58.6 µM
Chain of Luciferin 4-monooxygenase (Photinus pyralis) (P08659 whole entry, looked up): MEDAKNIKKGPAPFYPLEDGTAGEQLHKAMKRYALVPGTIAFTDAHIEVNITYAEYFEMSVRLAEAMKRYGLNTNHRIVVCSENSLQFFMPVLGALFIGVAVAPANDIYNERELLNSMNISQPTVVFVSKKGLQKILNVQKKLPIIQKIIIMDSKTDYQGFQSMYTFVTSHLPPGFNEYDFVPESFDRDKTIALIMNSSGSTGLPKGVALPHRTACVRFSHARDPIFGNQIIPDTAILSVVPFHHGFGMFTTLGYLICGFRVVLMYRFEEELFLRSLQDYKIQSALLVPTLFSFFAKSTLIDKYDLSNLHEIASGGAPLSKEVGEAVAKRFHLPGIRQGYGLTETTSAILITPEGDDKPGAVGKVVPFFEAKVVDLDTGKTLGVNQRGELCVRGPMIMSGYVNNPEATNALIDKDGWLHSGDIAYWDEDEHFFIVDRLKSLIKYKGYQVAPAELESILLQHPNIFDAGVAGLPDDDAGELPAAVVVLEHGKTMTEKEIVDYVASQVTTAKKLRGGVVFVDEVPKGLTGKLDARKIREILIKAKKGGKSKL
Outline: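 Purified P. pyralis luciferase at 10 nM in 50 mM Tris Acetate (final), luminescence read within 5 minutes of enzyme addition to compounds. Activity normalised to PTC124 versus DMSO; concentration-response curves classed by r2, magnitude and activity.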

[3] = S16 Schwann cell viability assay (CellTiter-Glo assay) (AID 624031); settings: S16 rat Schwann cells viability, 24 h; series mostly up to 57.5 µM;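 further: native untransfected S16 rat Schwann cells; cellular ATP luminescence as a viability measure; nearly all actives have a fitted effect of over 70% in size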
Outline: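 Concentration-effect curves come from CellTiter-Glo luminescence of S16 rat Schwann cells after 24 h compound exposure. Each reading was normalized to DMSO wells (0%) and wells without cells, and curves were ranked by r2 and response magnitude.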

[4] = S16 Schwann cell PMP22 intronic element firefly luciferase assay (AID 624032); settings: S16 rat Schwann cells, PMP22 element FLuc, 24 h; series mostly up to 57.5 µM; further: nearly all actives have a fitted effect of over 30% in size
Outline: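 Rat S16 Schwann cells stably carrying firefly luciferase driven by a PMP22 intronic element, in 10% FBS, treated 24 h at 37 C. ONE-Glo luminescence normalized to PTC124 control and DMSO (0%); curves classed by r2, magnitude and activity.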

[5] = S16 Schwann cell PMP22 intronic element beta-lactamase assay (AID 624044; calls by dose curve; further: nearly all actives have a fitted effect of over 15% in size); settings: S16 rat Schwann cells, PMP22 element beta-lactamase FRET, 24 h; ratio activity, negative = inhibition: at 38.3 µM (top of the series) unless noted
Outline: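 Rat S16 Schwann cells with beta-Lac driven by a PMP22 intronic element, compound-treated 24 h at 37 °C. LiveBLAzer FRET B/G read: 460 nm normalized to potassium clavulanate vs DMSO; 535 nm FRET as viability; concentration-effect curves classified.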

[6] = qHTS assay for small molecule agonists of the antioxidant response element (ARE) signaling pathway (AID 651741; active means well fitted activation curve with a large enough effect in the signal ratio; the % refers to the signal ratio; further: potency means the concentration at half of the fitted maximal effect); settings: HepG2 ARE-bla reporter, beta-lactamase FRET ratio, 16 h; series mostly up to 96 µM
Outline: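 HepG2 ARE-bla cells plated at 2,000 cells/well and incubated 5 h at 37 C/5% CO2 received 23 nL compound in DMSO. After 16 h at 37 C, LiveBLAzer B/G FRET substrate was applied for 2 h at room temperature and fluorescence read.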

[7] = qHTS assay for small molecule activators of the p53 signaling pathway (AID 651743; active means well fitted activation curve with a large enough effect in the signal ratio, not every such curve was filed as active; the % refers to the signal ratio); settings: HCT-116 p53RE-bla, beta-lactamase FRET ratio, 16 h; activation: hits give high values
Outline: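 HCT-116 p53RE-bla, 4,000 cells/well; 5 h settle; cpd/DMSO 16 h, 37 C; LiveBLAzer B/G 2 h RT; fluorescence intensity.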

[8] = qHTS assay for small molecule activators of the nuclear factor-kappa B (NF-kB) signaling pathway (AID 651749; active means well fitted activation curve with a large enough effect in the signal ratio; the % refers to the signal ratio); settings: NF-kB-bla ME-180 cells, beta-lactamase FRET ratio, 16 h; hits give high values
Outline: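 Incubation lasted 16 hr at 37C in 5% CO2 after 23 nL compound addition to ME-180 NF-kB-bla cells. Activation appears as beta-lactamase-mediated FRET loss.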

[9] = qHTS assay for small molecule disruptors of the mitochondrial membrane potential - 1 hr assay (AID 651754; calls by dose curve; further: nearly all actives have a fitted effect of over 35% in size); settings: series mostly up to 92.2 µM
Outline: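 HepG2 cells, attached overnight at 37C, were exposed to compound or DMSO vehicle for 1 hr at 37C, 5% CO2, then stained with Mito-MPS dye for 30 min. Red aggregate versus green monomer fluorescence reports membrane potential.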

[10] = qHTS assay for small molecule disruptors of the mitochondrial membrane potential - 5 hr assay (AID 651755; calls by dose curve; further: nearly all actives have a fitted effect of over 40% in size); settings: JC-1-type ratio dye; series mostly up to 92.2 µM
Outline: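 HepG2 cells (2,000/well), attached overnight, exposed to compound 5 hr at 37C, then Mito-MPS dye 30 min. Fluorescence read for monomers (490/535 nm) and aggregates (540/590 nm).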

[11] = biological target: Tumor necrosis factor (Homo sapiens) (UniProt P01375); assay: qHTS assay to identify small molecules that stimulate Tumor Necrosis Factor-alpha (TNF-alpha) secretion (AID 651757; active means well fitted curve in the direction sought with a large enough effect in the signal ratio; the % refers to the signal ratio); settings: Human cells, HTRF 665/615 ratio; series mostly up to 92.2 µM
Chain of Tumor necrosis factor (Homo sapiens) (P01375 whole entry, looked up): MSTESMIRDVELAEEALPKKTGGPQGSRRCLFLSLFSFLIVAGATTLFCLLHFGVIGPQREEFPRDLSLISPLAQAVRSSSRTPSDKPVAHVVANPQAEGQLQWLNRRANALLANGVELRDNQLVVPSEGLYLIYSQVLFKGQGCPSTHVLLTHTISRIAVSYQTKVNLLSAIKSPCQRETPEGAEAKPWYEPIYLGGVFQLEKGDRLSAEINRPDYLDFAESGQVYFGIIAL
Outline: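 THP-1 cells were exposed to compounds for 17 hrs at 37 C, after which secreted TNF-alpha was measured by homogeneous HTRF (TR-FRET) using cryptate- and XL665-labeled anti-TNF-alpha antibodies, read after 3 hr at room temperature.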

[12] = qHTS assay for environmental chemicals that activate the Aryl hydrocarbon Receptor (AhR) signaling pathway (AID 651777); settings: 1A2-DRE human hepatoma cells, luciferase, 24 h; activation: hits give high values; further: nearly all actives have a fitted effect of over 15% in size
Outline: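 Stable CYP1A2 promoter/DRE-luciferase human hepatoma line treated 24 hr; One-Glo luminescence, 30 min RT.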

[13] = biological target: Peroxisome proliferator-activated receptor alpha (Homo sapiens) (UniProt Q07869); assay: qHTS assay for small molecule agonists of the peroxisome proliferator-activated receptor alpha (PPARalpha) signaling pathway (AID 651778); settings: PathHunter PPARalpha complementation, chemiluminescence, 6 h; hits give high values
Chain of Peroxisome proliferator-activated receptor alpha (Homo sapiens) (Q07869 whole entry, looked up, the tested form may be a part): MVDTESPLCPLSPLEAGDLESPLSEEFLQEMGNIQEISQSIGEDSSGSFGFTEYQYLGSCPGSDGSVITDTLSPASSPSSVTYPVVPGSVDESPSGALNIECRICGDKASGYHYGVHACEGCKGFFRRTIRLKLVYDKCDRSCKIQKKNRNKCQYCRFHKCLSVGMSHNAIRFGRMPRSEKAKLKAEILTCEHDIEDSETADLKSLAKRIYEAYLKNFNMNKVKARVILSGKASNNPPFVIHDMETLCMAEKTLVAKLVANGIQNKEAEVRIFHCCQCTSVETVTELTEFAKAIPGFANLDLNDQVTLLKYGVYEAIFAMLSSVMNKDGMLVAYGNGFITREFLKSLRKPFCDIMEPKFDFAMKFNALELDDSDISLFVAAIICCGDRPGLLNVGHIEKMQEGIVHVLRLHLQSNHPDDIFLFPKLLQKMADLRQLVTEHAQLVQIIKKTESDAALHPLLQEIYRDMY
Outline: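 Enzyme-fragment complementation assay in which ligand-bound PPARalpha translocates and forms an active enzyme that generates chemiluminescence. Cells were plated overnight, exposed to compound for 6 hr at 37 C, and then given detection reagent for 60 min at room temperature.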

[14] = biological target: Nuclear receptor ROR-gamma (Homo sapiens) (UniProt P51449); assay: qHTS assay for small molecule antagonists of the retinoid-related orphan receptor gamma (ROR-gamma) signaling pathway (AID 651802); settings: ROR-gamma antagonist cell reporter assay; series mostly up to 92.2 µM; further: nearly all actives have a fitted effect of over 60% in size
Chain of Nuclear receptor ROR-gamma (Homo sapiens) (P51449 whole entry, looked up): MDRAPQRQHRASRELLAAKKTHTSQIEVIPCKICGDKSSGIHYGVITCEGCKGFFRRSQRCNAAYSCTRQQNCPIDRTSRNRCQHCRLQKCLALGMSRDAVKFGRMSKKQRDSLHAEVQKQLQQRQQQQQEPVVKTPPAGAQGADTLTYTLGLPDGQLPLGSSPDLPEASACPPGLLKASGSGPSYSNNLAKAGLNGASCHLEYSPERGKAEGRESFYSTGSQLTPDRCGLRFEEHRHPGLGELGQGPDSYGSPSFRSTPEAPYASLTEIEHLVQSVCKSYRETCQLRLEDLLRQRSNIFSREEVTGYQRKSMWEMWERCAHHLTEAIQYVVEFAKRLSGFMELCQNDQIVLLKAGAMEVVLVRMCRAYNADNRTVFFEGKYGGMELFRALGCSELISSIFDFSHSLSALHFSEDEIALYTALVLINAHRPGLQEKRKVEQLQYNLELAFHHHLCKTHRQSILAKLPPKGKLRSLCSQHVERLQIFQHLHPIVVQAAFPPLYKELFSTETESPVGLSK
Outline: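 CHO cells carrying TET-inducible ROR-gamma and an ROR response element–luciferase reporter were exposed to compound, then induced with doxycycline. After 16hr at 37C, luminescence was read; lower signal indicates antagonism.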

[15] = qHTS assay to identify small molecules that stimulate interleukin-8 (IL-8) secretion (AID 651758; active means well fitted activation curve with a large enough effect in the signal ratio; the % refers to the signal ratio); settings: HTRF ratio (665/615); series mostly up to 92.2 µM
Outline: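 THP-1 cells (2000/well) exposed to compound 16 h at 37 C; secreted IL-8 then detected by HTRF with cryptate- and XL665-labelled anti-IL-8 antibody pair after 1-3 h at room temperature.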

Row | SMILES | Potency [1] | Potency [2] | Potency [3] | Potency [4] | ratio activity, negative = inhibition [5] [%] | Potency [6] | activation [7] | activation [8] [%] | Potency [9] | Potency [10] | Potency [11] | activation [12] | max response [13] | Potency [14] | Potency [15]
1 | O=C(O)CCCC/C=C(\c1ccccc1)c1cccnc1 | inactive | inactive | inactive | inactive | -4.66 | – | – | – | – | – | – | – | – | – | –
2 | C[C@H](CCC(=O)O)[C@H]1CC[C@H]2[C@@H]3CC[C@@H]4C[C@H](O)CC[C@]4(C)[C@H]3C[C@H](O)[C@]12C | inactive | inactive | inactive | inactive | 1.95 | 66.8 µM (active) | -2.17% | 0.346 | inactive | inactive | inactive | -0.635% | -0.194% | – | –
3 | CC(C)CCCCCCc1ccc(O)cc1 | inactive | inactive | inactive | inactive | -8.37 | – | 2.32% | – | – | – | – | 0.323% | – | – | –
4 | Nc1nccs1 | inactive | inactive | inactive | inactive | – | inactive | 2.07% | 0.221 | – | – | inactive | 1.04% | -4.35% | inactive | –
5 | OB(O)O | inactive | inactive | inactive | inactive | 0.47 | inactive | -0.565% and -2.3% | – | inactive | inactive | inactive | 0.198% and -2.21% | -2.01% and 0.448% | inactive | inactive
6 | Cc1ccc(S(=O)(=O)O)cc1C | inactive | inactive | inactive | inactive | – | – | -1.09% | – | inactive | inactive | inactive | -1.47% | -6.39% | – | inactive
